Test results published in PubChem BioAssay (NCI).
The panel holds about 83,000 compounds, 20% with a hit somewhere; the sample as a whole holds those more often.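 Negative percent growth values reflect cell death: -40 means 40% of the cells present at the start died, and -100 means all died.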 Activity calls are given as the source filed them. Rule for the calls: active = growth percent below 10; inactive = the rest.

Key:
Assay in all cases: NCI-60 one-dose screen, 48 h (100 = growth as untreated, 0 = no growth, -100 = all killed)
Details in all cases: 10 µM unless noted
[1] = system: HCT-15 colon
[2] = system: HT29 colon
[3] = system: SNB-75 CNS
[4] = system: SNB-19 CNS
[5] = system: U251 CNS
[6] = system: PC-3 prostate
[7] = system: SK-MEL-5 melanoma
[8] = system: UACC-62 melanoma
[9] = system: LOX IMVI melanoma
[10] = system: SK-MEL-28 melanoma

Measured: growth

Clc1nc(Cl)c2ncn(CC#CCn3cnc4c(Cl)nc(Cl)nc43)c2n1
inactive: [4] 12.2%
active: [1] -65.7% | [2] -44.2% | [3] 8.25% | [5] -75.8% | [6] -72.1% | [7] -66.9% | [8] -11.6% | [9] -83.4% | [10] -26.1%

CCCCCCC1(/C=N/NC(N)=O)NC(=O)NC1=O (stereo not given)
inactive: [1] 98.3% | [2] 76.9% | [3] 82.2% | [4] 105% | [5] 94.3% | [6] 91.8% | [7] 96.9% | [8] 99% | [9] 97.4% | [10] 106%

C[C@@H](Nc1cc(F)cc(F)c1)c1cc(C(=O)N(C)C)cc2c(=O)cc(N3CCOCC3)oc12
inactive: [1] 84% | [2] 23.9% | [4] 64.1% | [5] 61.4% | [6] 29% | [7] 73.2% | [8] 11.3% | [9] 48.2% | [10] 46.3%
active: [3] -8.61%

COC1CCC(N2C(=O)CNc3ncc(-c4ccc(C(C)(C)O)nc4)nc32)CC1 (stereo not given)
inactive: [1] 10.1% | [4] 13.5%
active: [2] 5.39% | [3] -22.7% | [5] 2.23% | [6] 8.06% | [7] -45.2% | [8] -21% | [9] 2.43% | [10] -8.74%

CC(=O)OCCC/C(=C\c1ccc2ccccc2c1)[N+](=O)[O-]
active: [1] -69.4% | [2] -29.8% | [3] -88.9% | [4] -39.5% | [5] -90.7% | [6] -96.8% | [7] -94% | [8] -75.5% | [9] -83.3% | [10] -91.1%

COC(=O)C1=C(C(=O)OC)C23C=C(C)C1C2=C(C)C1(CC1)[C@@](C)(O)C3=O (stereo not given in full)
active: [1] 6.97% | [2] -0.501% | [3] -56.5% | [4] 7.17% | [5] 2.06% | [7] -75.7% | [8] -45.2% | [9] -14.3% | [10] -22.5%
inactive: [6] 11.5%

CSC1=C(N)C(=O)c2[nH]cc(CO)c2C1=N
active: [1] -89.2% | [2] -9.17% | [3] -80.2% | [4] -92.2% | [5] -95.1% | [6] -39.9% | [7] -98.8% | [8] -83.2% | [9] -84.9% | [10] -78%

COc1cc(Nc2ncc3c(n2)-c2ccc(Cl)cc2C(c2c(F)cccc2OC)=NC3)ccc1C(=O)O
inactive: [1] 37.2% | [2] 40.7% | [3] 91.6% | [4] 74.1% | [5] 51.6% | [6] 60.7% | [7] 67.8% | [8] 64.6% | [9] 35.9% | [10] 84.7%

CN1[C@@H]2CC[C@H]1/C(=C\c1ccccc1)C1=C2[C@@H](c2ccccc2)C(C#N)=C(N)O1
inactive: [1] 81.1% | [2] 67.7% | [3] 80.4% | [4] 83.6% | [5] 77.7% | [6] 72.8% | [7] 74.1% | [8] 73.9% | [9] 97.8% | [10] 104%

C/C(=C(/c1ccc(Cl)cc1)c1ccc(OCCN2CCCCCC2)cc1)c1ccccc1
active: [2] 8.45%
inactive: [1] 20.3% | [3] 88.4% | [4] 88.4% | [5] 73.1% | [6] 69.3% | [7] 69.5% | [8] 90% | [9] 62.6% | [10] 88%

CC(C)CC(=O)Nc1n[nH]c2c1CN(C(=O)C1CCN(C)CC1)C2(C)C
inactive: [1] 78.8% | [4] 11.5% | [6] 16.1%
active: [2] -1.54% | [3] -19.8% | [5] 2.91% | [7] -35.7% | [8] -19.1% | [9] 9.19% | [10] 9.19%

Cn1c(=O)c(F)c(Nc2ccc(I)cc2F)c2c(=O)n(C[C@@H](O)CO)cnc21
inactive: [1] 54.6% | [3] 62.7% | [4] 42.6% | [5] 31.4% | [6] 68.4% | [7] 36.3% | [9] 15.3%
active: [2] 7.51% | [8] 0.259% | [10] 0.0364%

Cn1cc(-c2cnn3c(N)c(Br)c([C@@H]4CCCNC4)nc23)cn1
inactive: [1] 60.6% | [2] 23% | [3] 20.5% | [4] 52.1% | [5] 61% | [6] 42.8% | [7] 28.6% | [8] 63.7% | [9] 22% | [10] 72.5%

O=C(Nc1cnn2ccc(N3CCC[C@@H]3c3cc(F)ccc3F)nc12)N1CC[C@H](O)C1
inactive: [1] 92.6% | [2] 74.1% | [3] 29.1% | [4] 92% | [5] 85.7% | [6] 89.4% | [7] 97.8% | [8] 99% | [9] 80.1% | [10] 109%

CC(=O)c1c(C)c2cnc(Nc3ccc(N4CCNCC4)cn3)nc2n(C2CCCC2)c1=O
active: [2] -22.8%
inactive: [1] 22.4% | [3] 54.9% | [4] 50.5% | [5] 37.8% | [6] 32.9% | [7] 41.1% | [8] 49.9% | [9] 17.6% | [10] 56.4%

Nc1ncnc2c1c(-c1cccc(OCc3ccccc3)c1)cn2C1CC(CN2CCC2)C1 (stereo not given)
inactive: [1] 10.1% | [4] 32.1% | [6] 27.4%
active: [2] -39.8% | [3] -28.7% | [5] -17.9% | [7] -96.7% | [8] -55.9% | [9] -75% | [10] -69.6%

Cc1sc2c(c1C)c(=O)nc1c(-c3nc4ccccc4s3)n[nH]n12
inactive: [1] 100% | [2] 101% | [3] 95.3% | [4] 101% | [5] 98% | [6] 78.7% | [7] 96.7% | [8] 88.4% | [9] 93.3% | [10] 101%

Cc1ccsc1C(NC(=O)c1ccccc1)c1cc(Cl)c2cccnc2c1O (stereo not given)
active: [5] 6.52% | [7] 4.33% | [8] -22.3% | [9] 8.58%
inactive: [1] 13.4% | [2] 29.2% | [3] 30% | [4] 15.3% | [6] 18.3% | [10] 45.4%

Cc1cc(N2CCCC2)nc(N(CCCNc2ccnc3cc(Cl)ccc23)Cc2ccc3c(c2)OCO3)n1
inactive: [4] 23.5% | [6] 20.7%
active: [1] 3.01% | [2] -23.9% | [3] 3.65% | [5] -9.48% | [7] -96.8% | [8] -32.9% | [9] -78.3% | [10] -82%

CCCCN1CCCC[C@@H]1C(=O)N[C@H](C(=O)N(C)[C@H](CCc1nc(C(=O)N[C@@H](Cc2ccccc2)C[C@H](C)C(=O)OC)cs1)C(C)C)C(C)C
inactive: [1] 59.4% | [2] 68.9% | [3] 75.2% | [4] 57.9% | [5] 83.8% | [6] 35% | [7] 53.5% | [8] 43.6% | [9] 80% | [10] 76.4%

Fc1ccc(NCc2cn(-c3ccccc3)nc2-c2ccc(OCc3ccccc3)cc2)cc1Cl
inactive: [1] 92.2% | [2] 71.3% | [3] 77.7% | [4] 95.1% | [5] 97.1% | [6] 79.9% | [7] 101% | [8] 90.7% | [9] 96.7% | [10] 98.9%

Cc1ccc(NC(=O)Nc2ccc(Nc3ncnc4sc5c(c34)CCOC5)cc2)cc1Cl
inactive: [1] 106% | [2] 81.2% | [3] 69.8% | [4] 103% | [5] 87.7% | [6] 81.2% | [7] 95% | [8] 95.4% | [9] 97.3% | [10] 111%

COc1cc2ncnc(Oc3cccc(NC(=O)Nc4cc(C(C)(C)C(F)(F)F)on4)c3)c2cc1OC
inactive: [1] 22.4% | [3] 38.1% | [4] 74.9% | [5] 50.8% | [6] 35.1%
active: [2] 6.54% | [7] 0.0888% | [8] -10.5% | [9] 0.911% | [10] -3.09%

ClCc1ccc(-c2ccc(Cn3cnc4c(Cl)nc(Cl)nc43)cc2)cc1
active: [1] -44.3% | [2] 0.0492% | [3] -26.9% | [4] 0.603% | [5] -79.2% | [6] -95.6% | [7] -67.7% | [8] -13.6% | [9] -70.8% | [10] -29.4%

Oc1ccc(C(c2ccc(O)cc2)C(Cl)(Cl)Cl)cc1
inactive: [1] 93.4% | [2] 110% | [3] 66.4% | [4] 99.9% | [5] 106% | [6] 75.2% | [7] 100% | [8] 79.8% | [9] 87.6% | [10] 113%

CCCCn1c(C)nc2cc(Nc3nc(N4CCCCC4)nc4nc[nH]c34)ccc21
active: [7] -31.7%
inactive: [1] 52.9% | [2] 59.8% | [3] 11.4% | [4] 73.3% | [5] 58.5% | [6] 25.7% | [8] 45.4% | [9] 33.7% | [10] 76%
